Results published in PubChem BioAssay (NCATS).
Inconclusive results are not listed. Activity calls are given as the source filed them. Calls follow the shape of the dose curve; as a rule, active = well fitted cell-killing curve with a large enough effect; inconclusive = small, poorly fitted or top-dose-only effect, or effect the other way; inactive = flat fitted curve, though single readings scatter.

Each molecule was assayed on C33A (assay: Primary qHTS to identify gynecologic anti-cancer compounds using libraries of approved drugs and bioactive compounds (AID 1345084; also: nearly all actives have a fitted effect of over 55% in size)). Conditions: Gynecologic cancer cell panel viability, ATPlite luminescence, 48 h; series mostly up to 57.5 µM; activity change, negative = cytotoxicity: at the top concentration.
How it was run: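 In this quantitative HTS, cell killing is estimated from loss of ATP-dependent luciferase light. Cells see five compound concentrations over a 48 h exposure.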
% is scaled to controls: 0 for no effect and ±100 for the full control effect.

CC1(C)CC[C@]2(C(=O)O[C@@H]3O[C@H](CO)[C@@H](O)[C@H](O)[C@H]3O)CC[C@]3(C)C(=CCC4[C@@]5(C)CC[C@H](OC6OC(C(=O)O)C(OC7OC(CO)C(O)C(O)C7O)C(O)C6O)C(C)(C)C5CC[C@]43C)C2C1 (stereo partly drawn) was tested. Which activity change, negative = cytotoxicity did it give?
Its activity change, negative = cytotoxicity is 1.52% [at 11.6 µM] (inactive).

For COc1cccc(CN(C(=O)CC(C)(C)C)C2CC(C(=O)N3CCNCC3)N(Cc3ccc4c(c3)OCO4)C2)c1 (stereo not drawn), which “activity change, negative = cytotoxicity” value is on record?
Its value is 1.83% (inactive).

How did the activity change, negative = cytotoxicity turn out when C/C=C(/C)C(=O)OC1CC(C)(C)CC2C3=CCC4C5(C)CCC(OC6OC(C)C(OC7OC(C(=O)O)C(O)C(OC8OC(CO)C(O)C(O)C8OC8OC(CO)C(O)C(O)C8O)C7O)C(O)C6O)C(C)(C)C5CCC4(C)C3(C)C(OC(=O)/C=C/C=C/C=C/CCC)C(OC(C)=O)C12CO (stereo not drawn) was run?
Its activity change, negative = cytotoxicity is -5.83% [at 6.55 µM] (inactive).

With Cc1ccc(-c2c(-c3nn(C)c4ncnc(N5CC[C@H](N6CCCCC6)C5)c34)cnn2C)cc1 as the molecule, how does the “activity change, negative = cytotoxicity” value read?
Its value is 3.83% (inactive).

With O=C(/C=C/C=C/c1ccc2c(c1)OCO2)N1CCCCC1 as the molecule, how does the “activity change, negative = cytotoxicity” value read?
The value was -16.2% (inactive).

For O=C(O)c1cc(O[C@@H]2O[C@H](CO)[C@@H](O)[C@H](O)[C@H]2O)ccc1O, which “activity change, negative = cytotoxicity” value is on record?
Its value is 5.92% [at 38.5 µM] (inactive).

For Nc1nc(COC(=O)c2ccc([N+](=O)[O-])cc2)nc(Nc2ccccc2)n1, which “activity change, negative = cytotoxicity” value is on record?
Its value is 1.1% (inactive).

For C[C@@H]1O[C@@H](O[C@H]2[C@H](O[C@H]3[C@H](O[C@H]4CC[C@@]5(C)C(CC[C@]6(C)C5CC=C5[C@@H]7CC(C)(C)C[C@@H](O)[C@]7(C)CC[C@]56C)[C@@]4(C)CO)O[C@H](C(=O)O)[C@@H](O)[C@@H]3O)O[C@H](CO)[C@H](O)[C@@H]2O)[C@H](O)[C@H](O)[C@H]1O (stereo partly drawn), which activity change, negative = cytotoxicity is on record?
Its activity change, negative = cytotoxicity is -1.56% [at 11.6 µM] (inactive).

For COc1cc(CO)ccc1O[C@@H]1O[C@H](CO)[C@@H](O)[C@H](O)[C@H]1O, which “activity change, negative = cytotoxicity” value is on record?
Its value is -4.96% [at 38.5 µM] (inactive).

Which “activity change, negative = cytotoxicity” value does the source give for COC(=O)c1c(CC=C(C)C)c(OC2OC(CO)C(O)C(O)C2O)c2ccccc2c1OC1OC(CO)C(O)C(O)C1O (stereo not drawn) here?
The value was 1.05% [at 25.3 µM] (inactive).

How did the “activity change, negative = cytotoxicity” value turn out when COc1ccc(C2(O)c3c(ccc4c3OC(C)(CCC=C(C)C)C=C4)NC(=O)C2OC)cc1 (stereo not drawn) was run?
The value was -5.69% [at 25.3 µM] (inactive).

How did the “activity change, negative = cytotoxicity” value turn out when Cc1ccc(C)c(NC(=O)CNS(=O)(=O)c2ccc3[nH]c(=O)oc3c2)c1 was run?
The value was 24.5% (inactive).

How did the “activity change, negative = cytotoxicity” value turn out when CO[C@H]1c2cc(C(C)C)c(O)c(O)c2[C@@]23CCCC(C)(C)C2[C@@H]1OC3=O (stereo partly drawn) was run?
The value was -2.17% [at 38.5 µM] (inactive).

Which “activity change, negative = cytotoxicity” value does the source give for COc1cc(C(C)=O)ccc1O[C@@H]1O[C@H](CO[C@@H]2OC[C@@H](O)[C@H](O)[C@H]2O)[C@@H](O)[C@H](O)[C@H]1O here?
Its value is -11.3% [at 25.3 µM] (inactive).

With COC(=O)c1[nH]c(=O)c2ccccc2c1-c1ccc[nH]1 as the molecule, how does the “activity change, negative = cytotoxicity” value read?
The value was -23.3% (inactive).

With CN[C@H](CNC(=O)N1CCC[C@@H]([C@@H](OCCNC(=O)OC)c2cccc(Cl)c2)C1)C[C@H]1CCCOC1 as the molecule, how does the “activity change, negative = cytotoxicity” value read?
The value was 9.73% (inactive).

With O=C(O)CCc1cc2ccoc2cc1O[C@@H]1O[C@H](CO)[C@@H](O)[C@H](O)[C@H]1O as the molecule, how does the “activity change, negative = cytotoxicity” value read?
The value was -1.2% [at 38.5 µM] (inactive).

CC(C)[C@@H](C(=O)O)N1Cc2c(cc(O)c3c2O[C@]2(C3)[C@H](C)CCC3C(C)(C)[C@H](O)[C@H](O)C[C@@]32C)C1=O (stereo partly drawn) was tested. Which “activity change, negative = cytotoxicity” value did it give?
Its value is 2.52% [at 25.3 µM] (inactive).

CCOC(=O)CSc1nc2c(sc3ccccc32)c(=O)n1CCCN1CCCC1 was tested. Which “activity change, negative = cytotoxicity” value did it give?
The value was 1.32% (inactive).

With CC1CCC2(C(=O)O)CCC3(C)C(=CCC4C5(C)CCC(O)C(C)(C(=O)O)C5CCC43C)C2C1(C)O (stereo not drawn) as the molecule, how does the “activity change, negative = cytotoxicity” value read?
Its value is 10.3% [at 25.3 µM] (inactive).

For Cc1ccccc1N1CCN(S(=O)(=O)C[C@]23CC[C@H](C[C@@H]2NC(=O)[C@@H](N)CCS(C)(=O)=O)C3(C)C)CC1, which “activity change, negative = cytotoxicity” value is on record?
Its value is 17.7% (inactive).

For C/C=C(\C)C(=O)OCC1OC(OCC2OC(OC3(CO)OC(CO)C(O)C3O)C(O)C(O)C2O)C(O)C(O)C1O (stereo not drawn), which “activity change, negative = cytotoxicity” value is on record?
The value was 1.75% [at 25.3 µM] (inactive).

COc1ccc(/C=C/C(=O)O[C@@H]2[C@@H](OC(C)=O)[C@@H](OC(C)=O)[C@H](O[C@H]3[C@@H]4C=CO[C@@H](O[C@@H]5O[C@H](CO)[C@@H](O)[C@H](O)[C@H]5O)[C@@H]4[C@@]4(CO)O[C@@H]34)O[C@H]2C)cc1 was tested. Which “activity change, negative = cytotoxicity” value did it give?
Its value is -1.63% [at 25.3 µM] (inactive).

Which “activity change, negative = cytotoxicity” value does the source give for CC1=C2C[C@@]3(C)[C@@H](CCC[C@@H]3C)C[C@@]2(O)OC1=O here?
Its value is 2.44% (inactive).

COC(=O)/C=C/c1ccc(O[C@@H]2O[C@H](CO)[C@@H](O)[C@H](O)[C@H]2O)cc1 was tested. Which “activity change, negative = cytotoxicity” value did it give?
The value was 4.76% [at 38.5 µM] (inactive).

FC(F)(F)Oc1ccc(-c2ccc3nnc(C(F)(F)F)n3c2)cc1 was tested. Which “activity change, negative = cytotoxicity” value did it give?
The value was -2.51% (inactive).

Which “activity change, negative = cytotoxicity” value does the source give for C=C(C(=O)O)C1CC(OC(=O)CC(C)CC)C2(C)CCCC(=C)C2C1 (stereo not drawn) here?
The value was -0.932% [at 38.5 µM] (inactive).

With CC(C)(O)C1CC=C(C(=O)OC[C@H]2O[C@@H](OC(=O)C3=CCC(C(C)(C)O)CC3)[C@H](O)[C@@H](O)[C@@H]2O)CC1 (stereo partly drawn) as the molecule, how does the “activity change, negative = cytotoxicity” value read?
The value was -1.43% [at 25.3 µM] (inactive).
